Experimental findings from the OligoGym collection are described below.

Test in all cases: pooled miR-30 sensor sort-seq; sequence = guide strand
Holding throughout (details): shRNA

The target of assay [1] is TTLL4.
In assay [2] the target is TUSC2.
In assay [3] the target is TUT1.
The target of assay [4] is TXLNG.
Assay [5] deals with TULP4.
Note: reference of the scale not given here.

TTAGCTTCTGATGCTCTCGAAT: the sensor-assay potency score (higher = more potent) in assay [1] was -0.842. Regarding TAGAACATAGAGCCGCGGCGCG, the sensor-assay potency score (higher = more potent) in assay [2] is -1.07.

In the case of TCTCCTCATAGAACTCGTGAGC, in assay [2], the sensor-assay potency score (higher = more potent) was -1.05. In the case of TTGTCCATGACAACACTGGCCA, in assay [3], the sensor-assay potency score (higher = more potent) was -0.399. Regarding TTCTCGCAGCTCGTAGTTCTAC, the sensor-assay potency score (higher = more potent) in assay [3] is -0.83. Turning to TTTTAGTTGTACTTCCTGCTGT, the sensor-assay potency score (higher = more potent) in assay [4] is 0.554. Take TCATCATAGAACATAGAGCCGC: in assay [2], the sensor-assay potency score (higher = more potent) is -0.771. For the sequence TTTCTTTGTCATCTTTTCCATT, in assay [4], the sensor-assay potency score (higher = more potent) was -0.923. TCCTTGTCCATGACAACACTGG: the sensor-assay potency score (higher = more potent) in assay [3] is -1.19. As for AATCAGATTCTTATGCACTCGC, the sensor-assay potency score (higher = more potent) in assay [2] came out at 0.0606.

For TCGTAGTTCTACCAGGTGCCGG, the sensor-assay potency score (higher = more potent) in assay [3] was -1.53. In the case of ATTCTTATGCACTCGCCTCAGC, in assay [2], the sensor-assay potency score (higher = more potent) was -1.06.

In assay [5], TTCAAGCACACATCCACTGGGG had a sensor-assay potency score (higher = more potent) of 0.492. As to AAGCTTGCTCAGCTCCTGCTGC, the sensor-assay potency score (higher = more potent) in assay [2] is -0.817. For the sequence TGACAGAACTTGACCACAGGGC, the sensor-assay potency score (higher = more potent) in assay [3] was found to be 0.248.

As to TTCTTCTTCCTCTCGTGCCTGC, the sensor-assay potency score (higher = more potent) in assay [4] is -0.0706. On the same count and under the same terms, as for TAACGTCTTATTGTGACGCTGA, the figure is 0.553. For TTCGATGAGCTTCTTTAGCTTC, the sensor-assay potency score (higher = more potent) in assay [4] is -0.258. In assay [2], TTGGTGACGATTGTCTCCTCAT gave a sensor-assay potency score (higher = more potent) of 0.0125.

With AACATTGTAGAACTTGACCATG, in assay [5], the sensor-assay potency score (higher = more potent) was -1.37. TTGTCTTATTCAACTTCTTTGA: the sensor-assay potency score (higher = more potent) in assay [5] was -0.83. Turning to TTTGGACTCGATACACCCCAGG, the sensor-assay potency score (higher = more potent) in assay [3] was -0.836. With TTGCACTCTGAATCTTGCTGAC, the sensor-assay potency score (higher = more potent) in assay [4] was found to be 0.000943.

As for TAGTTCTACCAGGTGCCGGTGC, the sensor-assay potency score (higher = more potent) in assay [3] was -0.799. Take TTCTCATTGAGCTCATTCCTTT: in assay [4], the sensor-assay potency score (higher = more potent) was -0.993. ATTTGCTTCTGAACACTCCTGC came in with a sensor-assay potency score (higher = more potent) in assay [4] of 0.776. TAGGAAGTACTCAGAGAGCTGA had a sensor-assay potency score (higher = more potent) in assay [3] of 0.227. Take TTCTTCTGCTCGGCTGTCCAGG: in assay [5], the sensor-assay potency score (higher = more potent) was -0.627. Take TACTGAGGGAGACATCACCGTG: the sensor-assay potency score (higher = more potent) in assay [3] is -1.54. With TTCTTGGTGACGATTGTCTCCT, the sensor-assay potency score (higher = more potent) in assay [2] is -0.377.
